The source of these data is PubChem BioAssay (Tox21).

Several values for one entry are separate records, joined by “and”; a condition that tells them apart may be missing. Equal entries are not always repeated. Records with an inconclusive call do not appear. A call without a number means that no potency is given here. Where a structure was tested more than once in an assay, its records may differ in their call. Activity calls are given as the source filed them. The call rests on the fitted dose curve; in most records, active means well fitted cell-killing curve with a large enough effect in the repeat runs; inconclusive means weak or mixed curves, or effect the other way; inactive means flat fitted curve, though single readings scatter.
Potency means the concentration at half of the fitted maximal effect.

A short description of this experiment: qHTS assay to identify small molecule that activate the aryl hydrocarbon receptor (AhR) signaling pathway - cell viability counter screen (AID 743086). Further: nearly all actives have a fitted effect of over 45% in size.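 On viability change, negative = cytotoxic: HepG2 liver cells carrying the AhR DRE luciferase reporter.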 As to conditions: HepG2-AhR-luc viability, CellTiter-Fluor, 24 h; series mostly up to 70.3 µM; viability change, negative = cytotoxic: at the top concentration. From the text: U.S. Tox21 Program National Center for Advancing Translational Sciences [NCATS] NIH Chemical Genomics Center [NCGC] U.S. Environmental Protection Agency [EPA] National Institutes of Environmental Health Sciences [NIEHS] National Toxicology Program [NTP] U.S. Food and Drug Administration [FDA] Tox21 Assay overview: The Aryl hydrocarbon Receptor (AhR), a member of the family of basic helix-loop-helix transcription factors, is crucial to adaptive responses to environmental changes. AhR mediates cellular responses to environmental pollutants such as aromatic hydrocarbons through induction of phase I and II enzymes but also interacts with other nuclear receptor signaling pathways A cell based HepG2-AhR-luc assay (HG2L7.5c1 cell line, developed by Dr. Michael S. Denison, University of California at Davis) was used to assess the activation of AhR. HepG2 (human hepatocellular carcinoma) cells were stably transfected with an Ah receptor-responsive firefly luciferase reporter gene plasmid containing 20 dioxin responsive elements and luciferase reporter gene. Increased luciferase activity can be used to identify the compounds that induce AhR activation. The cytotoxicity of the compounds screened against the HepG2-AhR-luc cell line was tested in parallel by measuring the cell viability using CellTiter-Fluor assay in the same wells.
Tox21 Assay Protocol Summary: 4000 cells in 5 uL/well were dispensed into white wall/solid bottom 1536-well plates using a Multidrop Combi (Thermo Fisher Scientific Inc., Waltham, MA) dispenser. After the assay plates were incubated at 37C for 5 h, 23 nL of compound or DMSO vehicle was transferred to the assay plates by a pintool station (Kalypsys, San Diego, CA). The plates were incubated at 37C for 24 hr. For cell viability measurement, 1 ul/well of CellTiter-Fluor reagent (Promega, Madison, WI) was added into the assay plates using a Flying Reagent Dispenser (FRD) (Aurora Discovery, CA),and then the assay plates were incubated at 37C for 30 min. The fluorescence intensity in the plates was measured using a ViewLux plate reader (PerkinElmer, Shelton, CT), followed by the addition of 4 uL of ONE-Glo Luciferase Assay reagent (Promega) using an FRD (Aurora Discovery). After the assay plates were incubated at room temperature for 30 min, luminescence intensity was measured using a ViewLux plate reader (Perkin Elmer).
On the technique in general: qHTS replaces the single test concentration by a dilution series.
In the case of `O=C(O)c1nc(Cl)ccc1Cl`, the Potency result was “inactive”.
As for `COc1ccc(N)cc1`, the Potency entry is “inactive”.
Consider `CCCCCCCCCCn1cc[n+](C)c1`, for which the Potency entry is “inactive”.
As for `Cc1cc(-c2ccc(N)c(C)c2)ccc1N`, the Potency result is “inactive”.
Turning to `C=CCOC(Cn1ccnc1)c1ccc(Cl)cc1Cl` (stereo not given), the “viability change, negative = cytotoxic” value is -2.21% (inactive).
With `N#CS`, the Potency result was “inactive”.
Same read-out and setting: as for `Oc1ccccc1-c1ccccc1`, the entry is “inactive”; as for `Nc1ccc(Cl)cc1`, “inactive”; as for `CCn1cc[n+](C)c1C`, “inactive”.
Still for that read-out and setting: as for `O=c1[nH]c(=O)n(Cl)c(=O)n1Cl`, the entry is “inactive”; as for `CCCC[n+]1ccccc1C`, “inactive”; as for `O=[N+]([O-])c1ccccc1O`, “inactive”.
Regarding `Nc1ccccc1`, the Potency result was “inactive”.
Still for that read-out and setting: then `CCCCCCCCn1cc[n+](C)c1`, with “inactive”; and `COCC(=O)N(c1c(C)cccc1C)C(C)C(=O)OC` (stereo not given), with “inactive”; and `CCCCn1cc[n+](C)c1`, with “inactive”.
The same measure, in the same setting: as for `COc1ccccc1N`, the entry is “inactive”; as for `CC[N+]1(C)CCCC1`, “inactive”; as for `Cc1cc(Cl)ccc1OCC(=O)O`, “inactive”.
Same read-out and setting: then `C[C@]12CCC(=O)C=C1CC[C@@H]1[C@@H]2CC[C@]2(C)C(=O)CC[C@@H]12`, with “inactive”.
On to `CCC(=O)C(CC(C)N(C)C)(c1ccccc1)c1ccccc1` (stereo not given), for which the “viability change, negative = cytotoxic” value was -20.4% (inactive).
Turning to `CCCCCC[n+]1ccccc1`, the Potency result was “inactive”.
The same measure, in the same setting: then `Oc1cccc2cccnc12`, with “inactive and 18.8 µM (active) and 2.05 µM (active)”.
Same read-out and setting: then `O=C(O)c1ccccc1O`, with “inactive”; and `CCCC[N+]1(C)CCCCC1`, with “inactive”; and `O=P1(N(CCCl)CCCl)NCCCO1` (stereo not given), with “inactive”.
Turning to `CNC`, the Potency result is “inactive”.
As to `CCCC[N+]1(C)CCCC1`, the Potency result is “inactive”.
Regarding `CCOP(=S)(OCC)Oc1ccc2c(C)c(Cl)c(=O)oc2c1`, the Potency entry is “inactive”.
Still for that read-out and setting: as for `CC[N+](CC)(CC)CC`, the entry is “inactive”; as for `O=[N+]([O-])O`, “inactive”.
On the same count and under the same terms, as for `OCCOc1ccccc1`, the entry is “inactive”; as for `CCCCCCCCCCCCOS(=O)(=O)O`, “inactive”.
Still for that read-out and setting: then `Nc1ccc(-c2ccc(N)cc2)cc1`, with “inactive”; and `O=C(O)COc1ccc(Cl)cc1Cl`, with “inactive”.
With `CCCC[n+]1ccc(C)cc1`, the Potency entry is “inactive”.
On the same count and under the same terms, then `CCCCCCCCCCCCCC[P+](CCCCCC)(CCCCCC)CCCCCC`, with 61.4 µM (active) and 54.9 µM (active) and inactive.
Still for that read-out and setting: then `O=c1nc(O)n(Cl)c(=O)n1Cl`, with “inactive”; and `C1CCC(NC2CCCCC2)CC1`, with “inactive”.
Still for that read-out and setting: as for `CC(Cl)(Cl)C(=O)O`, the entry is “inactive”.
